Shown are actives, neighbours in structure and some others; about 3.2% of the full set was active somewhere.
CRFR2-BP ag – agonists of human CRF-binding protein/CRF-R2 receptor complex. HEK293 CRF-R2/CRF-BP, calcium dye fluorescence (FLIPR); percent of saturating CRF peptide response. activation, % at 13.2 µM. 0.46% of 350,000 active. AID 588473;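 active means activation of at least 50%, plus an integration ratio under a set limit after plate pattern correction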;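 further: plate controls were neutral control wells without compound for no effect and CRF at EC100 for full effect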
CRFBP-R2 block – antagonists of CRF-binding protein/CRF-R2 receptor complex; HEK293 CRF-R2/CRF-BP, CRF-induced calcium fluorescence; inhibition, % at 11.8 µM; 0.59% of 350,000 active; AID 588475;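 active means inhibition of the ligand-induced calcium signal above about 50% at the single tested concentration, limit read from the data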
Cardio protect – protects H9c2 cardiomyocytes from peroxide injury | H2O2 injury protection, ATPLite, 2 h | protection from H2O2 cell death, % at 20 µM | 0.63% of 360,000 active | AID 588492;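 active means compounds giving at least 50% protection of heart cells from peroxide-induced death in the single-dose screen, raw or plate-pattern-corrected value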;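 further: 0% = DMSO wells with peroxide and 100% = DMSO wells without peroxide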
PfG6PD inh – PfG6PD (Plasmodium falciparum) enzyme inhibition. 0.78% of 350,000 active. AID 504690. inhibition, % at 20 µM. PfGluPho enzyme, NADPH resazurin-diaphorase fluorescence;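 active means inhibition reaching at least a set limit at 20 µM in the primary screen, cut at about 59% in these data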;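 further: 0% = DMSO wells with substrate and 100% = DMSO wells lacking glucose-6-phosphate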
aDG glyco up – increases alpha dystroglycan glycosylation | Pro5-aDG cells, alpha-DG glycosylation AlphaScreen (IIH6); 0% Pro5, 100% B10-LARGE cell signal | activation, % at 10 µM | 0.22% of 360,000 active | AID 624168;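 active means activation of at least 8% versus controls, or a plate z-score of at least 8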;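 further: Pro5 are CHO cells carrying HIG-tagged alpha-DG that lacks glycosylation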
FAS-TE inh – blocks the thioesterase domain of human fatty acid synthase; P49327; recombinant FAS-TE, OMFH fluorogenic substrate, fluorescence endpoint; inhibition, % at 15 µM; 0.67% of 360,000 active; AID 602261;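 active means compounds whose normalised, plate-corrected inhibition of enzyme fluorescence in the single-dose primary screen is 50% or more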;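 further: 0% = DMSO with enzyme and 100% = substrate without enzyme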
Target sequence (P49327 whole entry, looked up, the tested form may be a part): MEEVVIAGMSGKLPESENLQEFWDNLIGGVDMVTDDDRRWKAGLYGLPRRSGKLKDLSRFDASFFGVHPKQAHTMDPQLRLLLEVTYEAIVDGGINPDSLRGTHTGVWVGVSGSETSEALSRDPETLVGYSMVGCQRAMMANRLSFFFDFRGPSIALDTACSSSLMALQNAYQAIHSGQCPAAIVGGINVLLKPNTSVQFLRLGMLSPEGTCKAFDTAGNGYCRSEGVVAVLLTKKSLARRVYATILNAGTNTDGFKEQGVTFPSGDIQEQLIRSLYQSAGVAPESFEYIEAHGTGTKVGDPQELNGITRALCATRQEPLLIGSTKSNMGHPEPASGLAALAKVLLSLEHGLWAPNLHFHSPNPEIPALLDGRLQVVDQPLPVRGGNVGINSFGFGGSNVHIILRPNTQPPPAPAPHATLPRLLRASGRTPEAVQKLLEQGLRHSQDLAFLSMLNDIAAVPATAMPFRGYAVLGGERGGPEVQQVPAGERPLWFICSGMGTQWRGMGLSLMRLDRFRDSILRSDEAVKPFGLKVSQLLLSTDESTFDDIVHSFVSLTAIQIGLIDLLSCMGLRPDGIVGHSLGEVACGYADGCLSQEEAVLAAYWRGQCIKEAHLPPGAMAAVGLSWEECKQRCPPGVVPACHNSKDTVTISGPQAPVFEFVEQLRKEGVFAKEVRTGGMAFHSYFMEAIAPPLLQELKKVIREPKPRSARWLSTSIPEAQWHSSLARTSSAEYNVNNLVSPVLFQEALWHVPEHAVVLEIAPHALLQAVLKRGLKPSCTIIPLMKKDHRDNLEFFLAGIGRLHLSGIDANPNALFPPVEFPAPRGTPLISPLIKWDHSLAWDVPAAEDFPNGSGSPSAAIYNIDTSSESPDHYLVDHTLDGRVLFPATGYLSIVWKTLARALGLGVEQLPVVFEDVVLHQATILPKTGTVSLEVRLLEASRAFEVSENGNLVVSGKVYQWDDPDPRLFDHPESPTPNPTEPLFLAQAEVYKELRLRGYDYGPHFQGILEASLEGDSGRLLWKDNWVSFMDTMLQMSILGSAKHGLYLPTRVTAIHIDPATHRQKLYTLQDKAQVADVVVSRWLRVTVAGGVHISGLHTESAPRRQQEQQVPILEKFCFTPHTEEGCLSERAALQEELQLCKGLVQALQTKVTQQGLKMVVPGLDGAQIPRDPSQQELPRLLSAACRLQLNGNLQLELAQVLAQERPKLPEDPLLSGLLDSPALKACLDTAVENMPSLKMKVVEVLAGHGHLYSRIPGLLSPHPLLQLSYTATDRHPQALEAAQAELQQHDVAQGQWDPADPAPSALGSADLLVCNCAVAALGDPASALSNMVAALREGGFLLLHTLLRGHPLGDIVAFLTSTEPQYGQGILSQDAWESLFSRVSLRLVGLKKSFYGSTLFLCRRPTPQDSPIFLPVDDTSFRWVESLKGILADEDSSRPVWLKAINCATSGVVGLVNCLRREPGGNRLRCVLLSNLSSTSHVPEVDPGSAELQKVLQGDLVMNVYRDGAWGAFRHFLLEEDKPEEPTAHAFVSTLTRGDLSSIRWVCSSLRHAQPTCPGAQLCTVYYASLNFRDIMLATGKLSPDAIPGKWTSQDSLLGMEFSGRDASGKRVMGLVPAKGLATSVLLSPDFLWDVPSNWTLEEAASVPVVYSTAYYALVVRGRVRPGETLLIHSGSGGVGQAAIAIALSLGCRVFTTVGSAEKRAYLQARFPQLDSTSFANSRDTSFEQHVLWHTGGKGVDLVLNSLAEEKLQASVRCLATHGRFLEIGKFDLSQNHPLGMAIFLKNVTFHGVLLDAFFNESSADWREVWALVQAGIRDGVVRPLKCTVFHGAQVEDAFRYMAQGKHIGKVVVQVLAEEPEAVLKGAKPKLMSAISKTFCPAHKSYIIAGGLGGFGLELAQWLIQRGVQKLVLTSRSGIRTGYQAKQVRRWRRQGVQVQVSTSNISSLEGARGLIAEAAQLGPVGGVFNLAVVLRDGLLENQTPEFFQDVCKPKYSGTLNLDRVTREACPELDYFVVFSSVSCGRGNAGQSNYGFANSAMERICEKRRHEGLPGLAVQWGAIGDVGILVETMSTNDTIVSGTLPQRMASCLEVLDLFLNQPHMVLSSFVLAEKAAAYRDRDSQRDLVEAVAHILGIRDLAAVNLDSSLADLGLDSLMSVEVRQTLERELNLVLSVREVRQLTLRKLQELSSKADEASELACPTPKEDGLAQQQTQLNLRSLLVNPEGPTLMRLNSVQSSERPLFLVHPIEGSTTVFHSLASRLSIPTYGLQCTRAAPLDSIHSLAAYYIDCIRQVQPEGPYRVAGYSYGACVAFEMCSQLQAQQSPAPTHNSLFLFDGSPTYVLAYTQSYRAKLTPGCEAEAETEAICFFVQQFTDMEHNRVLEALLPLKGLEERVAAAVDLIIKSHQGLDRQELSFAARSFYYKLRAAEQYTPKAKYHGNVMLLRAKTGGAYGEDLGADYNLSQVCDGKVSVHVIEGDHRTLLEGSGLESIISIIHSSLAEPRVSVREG
PfG6PD confirm – PfG6PD inhibition, single-dose confirmed; shares compounds with PfG6PD inh; recombinant PfGluPho, NADPH-diaphorase-resazurin fluorescence; inhibition, % at 20 µM; 34% of 2,400 active; AID 504753;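 active means inhibition of at least 50% at 20 µM in any single replicate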;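 further: 0% = DMSO with substrate and 100% = DMSO lacking glucose-6-phosphate substrate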
Diaph ctr 10uM – inhibits diaphorase or oxidizes, flagging false PfG6PD hits; inhibition, % at 20 µM; AID 504862; shares compounds with PfG6PD inh; 39% of 820 active; diaphorase-coupled resazurin reduction, fluorescence, NADPH 10 uM;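 active means average inhibition reaching 50% or more with the compound at 20 µM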;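 further: resorufin red fluorescence formed as diaphorase reduces resazurin using NADPH; 0% = DMSO with enzyme and 100% = DMSO without enzyme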
Diaphorase 30uM – counter-screen for P. falciparum G6PD inhibitors: diaphorase inhibitors, oxidizers; AID 504863; shares compounds with PfG6PD inh; inhibition, % at 20 µM; Diaphorase/resazurin coupled assay, resorufin fluorescence, 30 uM NADPH; 29% of 820 active;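 active means inhibition averaging 50% or more, tested at 20 µM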;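 further: 0% = DMSO with enzyme and 100% = DMSO wells lacking diaphorase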
Active calls of the source: *; · = no result given.

SMILES	CRFR2-BP ag	CRFBP-R2 block	Cardio protect	PfG6PD inh	aDG glyco up	FAS-TE inh	PfG6PD confirm	others
Cc1sc(NC(=O)c2ccccc2)c(C(=O)c2ccccc2)c1C	0	-15	-8	63*	0	14	37
O=C(CCc1nc2ccccc2[nH]1)Nc1ccc(F)cc1	-3	-10	0	-7	0	-2	·
CCN(CC)c1ccc(NC(=O)c2ccccc2)cc1S(=O)(=O)Nc1ccccc1OC	0	2	-4	74*	0	20	31
O=C(CSC1=NNC(c2ccccn2)S1)Nc1ccccc1 (stereo unspecified)	0	1	32	18	0	24	·
CCn1c(SCC(=O)Nc2ccc(F)cc2)nnc1-c1cnccn1	0	-1	-3	87*	0	-7	36
N#Cc1cn(CCOc2ccc(F)cc2)c2ccccc12	26	9	-1	84*	0	22	34
CCN(CC)S(=O)(=O)c1ccc2c(c1)N(CC(=O)NCc1ccccn1)C(=O)CO2	2	-7	-5	-21	0	-7	·
CCCCn1nnnc1C(c1cc2ccccc2o1)N1CCN(CCN(C)C)CC1 (stereo unspecified)	·	·	·	·	0	-16	·
COc1ccc2nc3ccccc3nc2c1N	0	2	27	71*	0	-2	14
COc1ccc(N2CCN(C3CC(=O)N(Cc4ccccc4)C3=O)CC2)cc1 (stereo unspecified)	-1	7	6	10	-1	1	·
COc1ccc(-c2nc(NC(=O)CSCCO)sc2C)cc1	3	-7	-6	-7	0	-7	·
COc1ccc(C(=O)c2[nH]c(N)c(C(=O)NCCc3c[nH]c4ccccc34)c2-c2ccc(Br)cc2)cc1	·	·	·	·	0	20	·
Fc1ccccc1Nc1nc2ccccc2n2nnnc12	2	-2	47	14	0	-4	·
O=C(/C=C/c1ccc(-c2ccccc2)o1)c1ccccc1	6	-30	-4	111*	0	17	5
O=C1C=CC(=O)c2c(O)c(N3CCN(CCOCCO)CC3)c(Br)c(O)c21	3	1	-14	115*	0	5	87*	Diaph ctr 10uM=61*;Diaphorase 30uM=53*
COc1ccc(NC(=O)C(C2CC2)n2c(=O)c(-c3ccccc3)nc3ccccc32)cc1 (stereo unspecified)	·	·	·	·	0	·	·
CCCc1nc(SCC(=O)c2ccccc2)c2c(=O)n(C)c(=O)n(C)c2n1	-3	-9	3	71*	0	17	24
C[C@@H]1CN([C@H](C)CO)C(=O)c2cc(NC(=O)Nc3ccc(C(F)(F)F)cc3)ccc2O[C@H]1CN(C)S(=O)(=O)c1cccs1	1	-1	-3	9	0	16	·
CCOC(=O)c1cc(C#N)c(SCC(N)=O)[nH]c1=O	10	1	-1	19	0	-8	·
O=C(COC(=O)C(Cc1ccccc1)NC(=O)c1cccs1)NCc1ccccc1 (stereo unspecified)	-5	9	-6	-7	0	0	·
COc1ccc(OCc2nnc3n2N=C(c2ccc(OC)cc2)CS3)cc1	-4	13	0	14	0	9	·
Oc1ccc(N2CCN(c3ccnc4cc(Cl)ccc34)CC2)cc1	-1	3	-17	66*	1	7	-5
COc1ccc(-c2nc(N)ncc2-c2ccccc2OC)c(O)c1	2	-13	-4	74*	0	2	34
CN(CC(=O)Nc1ccc(F)cc1)C(=O)c1cccc(S(=O)(=O)N2CCN(c3ccccc3)CC2)c1	0	-11	-7	1	0	16	·
Cc1cc(S(=O)(=O)NCCCN2CCOCC2)c(Cl)cc1Cl	-1	-7	5	-15	0	-4	·

Source: PubChem BioAssay (Sanford-Burnham Center for Chemical Genomics)
